HSP90 refold inh = HSP90 refolding inhibition in rabbit reticulocyte lysate; luciferase refolding luminescence, 3 h; hit rate 0.91% among 290,000; inhibition, % at 5.6 µM;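 active means inhibition above the screen-wide mean plus 3 SD, computed separately per campaign, cut at about 16% in these data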;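 further: 0% = DMSO wells and 100% = 60 µM geldanamycin wells; inhibitors lower the luminescence because luciferase stays unfolded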
HSF1 activator = increases HSF-1 driven luciferase reporter signal; NIH3T3-HGL HSF-1 luciferase reporter, MG132, 8 h; 100% = twice DMSO control signal; activation, % at 9 µM; hit rate 1.7% among 300,000; AID 504408;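 active means mean replicate activation of at least 50% with a set share of replicates each reaching 50%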;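 further: 0% = median of the neutral control wells and 100% = twice that signal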
DAX1 inh = inhibits human nuclear receptor DAX1 | AID 504766 | P51843 | hit rate 0.99% among 340,000 | HEK293 Gal4-DAX1 luciferase reporter, luminescence | inhibition, % at 6.75 µM;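 active means inhibition above the mean over all tested compounds plus 3 SD, cut at about 4.2% in these data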;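 further: 0% = DAX1-transfected cells with DMSO and 100% = empty-vector control cells with DMSO; inhibition shows as a rise in luminescence from relieved DAX1 repression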
FXN GAA850 act = activators of GAA850 frataxin (FXN) promoter; HEK293 lucGAA850 FXN promoter luciferase reporter, 24 h; percent of 10 µM SAHA response; activation, % at 6 µM; hit rate 0.56% among 360,000; AID 540364;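 active means activation above the average of all compounds screened plus 3 SD, cutoff fixed separately per campaign, cut at about 7.5% in these data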;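 further: 0% = DMSO wells and 100% = 10 µM SAHA wells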
HSF1 inh = HSF1 inhibition; activity change, negative = inhibition, % at 7.5 µM (by protocol); NIH3T3-HGL HSE-luciferase, MG132-induced, luminescence 8 h; stronger effect = lower value; hit rate 0.77% among 300,000; AID 2098;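 active means more than half of replicate wells show activity change below -50%, luminescence cut by over half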;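 further: luciferase reports HSF-1 transcriptional activity via heat shock element; 0% = median of DMSO wells and -100% = zero luminescence signal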
AHR activator = activates the human aryl hydrocarbon receptor | P35869 | AHR-responsive luciferase reporter cells, luminescence | activation, % at 5 µM | hit rate 2.5% among 320,000 | AID 2796; in the data active means activation above about 47%;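 further: 0% = vehicle wells and 100% = reference agonist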
Numbers without * were called inactive; nt = no result shown. Shown are actives, neighbours in structure and some others; about 5.9% of the full set was active somewhere.

SMILES	HSP90 refold inh	HSF1 activator	DAX1 inh	FXN GAA850 act	HSF1 inh	AHR activator
COc1ccc(NC(=O)n2ncc3c(C)cccc32)cc1	2	60*	4	4	39	-8
COc1cc(OC)cc(C2=NC3(CCC(C)CC3)NC2=S)c1 (stereo not given)	3	8	-1	2	0	12
O=C(O)CCCN1C(=O)C2C3CCC(C3)C2C1=O (stereo not given)	nt	nt	-1	-1	nt	nt
CN(C(=O)c1cccc(NC(=O)Cc2ccc(NC(=O)C3CCN(C(=O)C4CCC4)CC3)cc2)c1)C1CCCC1	nt	nt	0	1	nt	nt
C[C@@H](C(=O)Nc1ccc(OC(F)F)c(Cl)c1)N1C(=O)C2CC=CCC2C1=O (stereo not given in full)	nt	nt	1	-2	nt	3
NC(=O)C1CCN(c2nc(-c3ccccc3Br)cs2)CC1	nt	nt	nt	nt	nt	65*
Cc1ccc(CN2CCN(/N=C/c3ccccc3)CC2)cc1	7	10	7.7*	3	1	0
Cc1cnc(C(=O)NC(Cc2ccccc2)c2ccccc2)cn1 (stereo not given)	-3	-1	0	1	2	0
CCC(C)(C)n1nnnc1C(c1cc2cc(C)ccc2[nH]c1=O)N1CCCC1 (stereo not given)	2	50	0	10.0*	16	10
COC(=O)C(NC(C)=O)(Nc1ccc(C)cn1)C(F)(F)F (stereo not given)	6	-12	4.2*	0	-1	-2
CC(=O)c1ccc(NC(=S)N2CCN(CCO)CC2)cc1	-2	-4	4.8*	2	-1	3
CCCc1nc2ccc(N)cc2c(=O)n1Cc1ccccc1Cl	6	9	1	3	2	9
O=C(Cc1ccccc1)c1ccc(N2CCOCC2)cc1	nt	nt	1	2	nt	nt
Cc1cc2nc(/C=C/c3nc4cc(C)c(C)cc4[nH]3)[nH]c2cc1C	1	-15	0	1	4	17
CCOc1ccc(NC(=S)Nc2cccc3ccccc23)cc1	14	-42	1	3	-32	66*
Cc1ccc(NC(=O)n2ncc3c(C)cccc32)cc1F	1	61*	3	5	31	0
O=C(/C=C/c1cccnc1)c1ccc(F)c(F)c1	-2	2	-2	4	-5	0
CCOC(=O)NC(Nc1ccc(C)cn1)(C(F)(F)F)C(F)(F)F	2	-9	1	0	4	1
CCOc1ccc(NC(=S)Nc2cccc3cnccc23)cc1	4	19	-1	-4	17	60*
O=C(CSc1cccc[n+]1[O-])c1cc2ccccc2o1	-1	192*	0	6	149	6
COc1ccc(NC(=O)n2ncc3c(C)cccc32)cc1OC	3	53*	0	3	30	-7
CC(=O)c1ccc(Nc2c3c(nc4ccccc24)CCCC3)cc1	2	66*	-1	-1	22	8
C=CCN(Cc1ccc(Br)s1)C(=O)c1ccc(OCc2c(C)noc2C)cc1	nt	nt	0	-1	nt	nt
Cc1ccc2cc(C(c3nnnn3C(C)(C)C)N3CCCCCC3)c(=O)[nH]c2c1 (stereo not given)	0	nt	0	4	nt	15
O=C(CSc1cccc[n+]1[O-])c1cc(Cl)ccc1Cl	1	170*	3	1	122	4
SMILES	HSP90 refold inh	HSF1 activator	DAX1 inh	FXN GAA850 act	HSF1 inh	AHR activator
Cc1cc(S(=O)(=O)Nc2ccc(C(=O)NCC(C)(C)N3CCOCC3)cc2)ccc1F	-4	-75	0	2	-68*	0
CCc1nn(C(CC)C(=O)NCc2cccc(OC)c2OC)c(=O)c2cc3occc3n12 (stereo not given)	-4	67*	0	-2	20	-1
COc1ccc(C(=O)N=c2sc3ccccc3n2C)cc1OC	1	nt	4	5	nt	12
Cc1ccc(NC(=O)C2COc3ccccc3O2)cc1C (stereo not given)	-3	15	4.9*	5	1	-4
Cc1ccc(S(=O)(=O)N(C)/N=C/c2ccc(N(C)C)cc2)cc1	-6	2	1	1	8	1
Cc1cc(-c2nnc(SCC(=O)Nc3ccccc3C(F)(F)F)o2)c(C)n1-c1ccccc1	9	-59	-1	-8	-56*	-2
S=C(Nc1ccc(Cl)cc1)Nc1cccc2cnccc12	6	61*	0	-1	23	41
CCc1cc(C(=O)Cc2ccccn2)c(O)cc1O	0	14	-1	-1	7	30
O=[N+]([O-])c1cc([N+](=O)[O-])c(Oc2c(F)cc(F)cc2F)cc1NN1CCCCC1	-1	1	1	1	2	5
CCN1CCC2(CC1)C(C#N)=C(N)Oc1c2sc2nc(C)cc(C)c12	-2	-1	0	1	-4	63*
Cc1cccc2c1cnn2C(=O)Nc1ccccc1Br	1	20	0	0	10	11
COc1cccc(NC2=C(NCCO)C(=O)c3ccccc3C2=O)c1	2	37	0	2	8	10
Cc1ccc(S(=O)(=O)NCc2ccccc2)cc1C(=O)N1CCN(S(=O)(=O)c2ccccc2F)CC1	nt	nt	-1	0	nt	nt
C=CCn1c(CCNC(=O)c2ccc(Cl)c(Cl)c2)nnc1SCCOc1ccc(OC)cc1	2	128*	-3	-3	73	0
CCCc1ccc2oc(C(=O)N3CCC(COC)C3)c(C)c2c1 (stereo not given)	-4	61*	2	4	33	18
O=C(N/C(=C/c1cccc([N+](=O)[O-])c1)C(=O)N1CCOCC1)c1ccccc1Br	4	-4	0	-1	-3	11
CC(NC(=O)C1CCC(CNS(=O)(=O)c2ccccc2)CC1)c1ccccc1 (stereo not given)	2	42	0	1	1	-2
c1ccc(CCn2cccc2)nc1	nt	nt	0	2	nt	nt
CC(CCC(=O)O)C1CC[C@H]2C3CCC4CC(=O)CCC4(C)[C@H]3CC(=O)C12C (stereo not given in full)	3	58*	0	4	13	5
CCN(CC)S(=O)(=O)c1cccc(-c2nnc(SCC(N)=O)n2CCc2ccccc2)c1	2	-65	2	3	-60*	2
CCCc1ccc2oc(C(=O)NCCN3CCCC(O)C3)c(C)c2c1 (stereo not given)	2	62*	1	2	33	nt
CC(CCC(=O)O)C1CCC2C3CCC4C[C@H](O)CCC4(C)C3CC(=O)C12C (stereo not given in full)	7	-12	0	-1	2	-2
O=C(CC1SC(=Nc2cccc3ccccc23)N(Cc2ccccn2)C1=O)Nc1ccccc1Br (stereo not given)	1	8	0	3	6	28

Assay outcomes deposited in PubChem BioAssay by several laboratories.
